# Test results from PubChem BioAssay (EPA / NIEHS).
# Where “and” joins values, the source holds several entries; their conditions need not be identical. Equal entries are not always repeated. Some structures have more than one record in an assay (separate samples or runs), and their calls can disagree. Calls of active or inactive are those of the source. How the source made its calls: active means hit-call score of the fitted dose curve at least 0.9, where 1 is the maximum; inactive means score below 0.9.
# How the values were obtained:
# [1] = ATG_M_61_CIS: Attagene CIS-FACTORIAL HepG2 Assay for M61 Transcription Factor (Internal Marker) (AID 2282937); conditions: HepG2 Attagene CIS-FACTORIAL M61 internal marker reporter; actives raise or lower the signal
# Outline: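 Readout is reporter mRNA by RT-PCR, fluorescent primer extension and capillary electrophoresis, with gain or loss fitted relative to DMSO. Transfected HepG2 cells carrying endogenous-TF-driven cis reporters were exposed to chemicals for 24 hours.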
# [2] = ATG_EGR_CIS: Attagene CIS-FACTORIAL HepG2 Assay for human Early Growth Response 1 (EGR1) (AID 2282938); conditions: HepG2 Attagene CIS-FACTORIAL EGR reporter mRNA; actives raise or lower the signal
# Outline: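 After 24 h compound exposure, RNA from reporter-transfected HepG2 cells was reverse-transcribed, PCR-amplified, fluorescently labelled and resolved by capillary electrophoresis. EGR1 reporter transcript changes, up or down, were fitted against DMSO, reflecting endogenous transcription-factor activity.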
# [3] = ATG_M_19_CIS: Attagene CIS-FACTORIAL HepG2 Assay for M19 Transcription Factor (Internal Marker) (AID 2282939); conditions: HepG2 Attagene CIS-FACTORIAL M19 internal marker reporter; actives raise or lower the signal
# Outline: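 Following a 24 h exposure, RNA from transfected HepG2 cells was reverse-transcribed, PCR-amplified with reporter-specific primers, end-labelled with 6-FAM and HpaI-digested before capillary separation. Values represent gain or loss versus DMSO.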
# [4] = ATG_Ets_CIS: Attagene CIS-FACTORIAL HepG2 Assay for human Erythroblast Transformation Specific (ETS) (AID 2282941); conditions: HepG2 ETS cis-reporter transcription; AC50: actives raise or lower the signal unless noted; outcome: actives raise or lower the signal unless noted
# Outline: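 HepG2 cells transiently transfected with cis-promoter reporter transcription units were dosed for 24 h; reporter mRNA was measured by RT-PCR, 6-FAM primer extension, HpaI digestion and capillary electrophoresis, with bidirectional fitting against DMSO baseline.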
# [5] = target: Hepatocyte nuclear factor 3-beta (Homo sapiens) (UniProt Q9Y261); assay: ATG_FoxA2_CIS: Attagene CIS-FACTORIAL HepG2 Assay for human Forkhead box A2 (FOXA2) (AID 2282942); conditions: HepG2 cis-reporter transcription factor activity, 24 h; actives raise or lower the signal
# Outline: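 Endogenous transcription factor activity is captured via cis-element-driven reporter transcripts in transfected HepG2. Total RNA taken at 24 h post-dosing; labelled RT-PCR products resolved by capillary electrophoresis. Gain or loss fitted versus DMSO.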
# [6] = ATG_FoxO_CIS: Attagene CIS-FACTORIAL HepG2 Assay for human Forkhead box O (FoxO) (AID 2282943); conditions: HepG2 Attagene cis-reporter, FoxO element, mRNA; actives raise or lower the signal
# Outline: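 HepG2 cells transiently transfected with cis-promoter-driven multiple reporter transcription units; 24 h after chemical dosing, reporter mRNA quantified by RT-PCR, fluorescent primer extension, HpaI digestion and capillary electrophoresis. Bidirectional fitting versus DMSO baseline.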
# [7] = ATG_GATA_CIS: Attagene CIS-FACTORIAL HepG2 Assay for human GATA Binding Protein (AID 2282944); conditions: HepG2 GATA cis-element reporter, Attagene multiplex mRNA; actives raise or lower the signal
# Outline: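 DMSO serves as negative control and baseline for bidirectional fitting of reporter mRNA changes. HepG2 cells bearing transiently transfected cis-promoter reporters were exposed 24 h; transcripts detected via RT-PCR and capillary electrophoresis.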
# [8] = ATG_GLI_CIS: Attagene CIS-FACTORIAL HepG2 Assay for human Zinc Finger Protein GLI1 (AID 2282945); conditions: HepG2, Attagene cis-factorial reporter mRNA, GLI element; actives raise or lower the signal
# Outline: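 HepG2 cells transiently transfected with cis-promoter multiplexed reporter units report endogenous transcription factor activity. After 24 h chemical exposure, reporter mRNA was quantified by RT-PCR, 6-FAM labelling, HpaI digestion and capillary electrophoresis, with bidirectional fitting against DMSO.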
# [9] = target: Bile acid receptor (Homo sapiens) (UniProt Q96RI1); assay: ATG_IR1_CIS: Attagene CIS-FACTORIAL HepG2 Assay for human Nuclear Receptor Subfamily 1 Group H Member 4 (NR1H4), IR1 submotif (AID 2282946); conditions: IR1 reporter transcription, actives raise or lower the signal
# Outline: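 Transient MRTU transfection, HepG2; 24 h dosing; RNA → RT-PCR → 6-FAM primer extension → HpaI digest → capillary electrophoresis fluorescence. Gain/loss of signal fitted relative to DMSO.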
# [10] = ATG_ERE_CIS: Attagene CIS-FACTORIAL HepG2 Assay for Estrogen Response Element (ERE) (AID 2282940); conditions: HepG2 ERE cis-reporter, Attagene RNA transcript; actives raise or lower the signal
# Outline: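 HepG2, transient cis-reporter units, 24 h exposure. RNA isolated, oligo(dT) RT, reporter-specific PCR, FAM extension, HpaI cut, CE detection. Gain/loss-of-signal vs DMSO.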
# Chain of Bile acid receptor (Homo sapiens) (Q96RI1 whole entry, looked up): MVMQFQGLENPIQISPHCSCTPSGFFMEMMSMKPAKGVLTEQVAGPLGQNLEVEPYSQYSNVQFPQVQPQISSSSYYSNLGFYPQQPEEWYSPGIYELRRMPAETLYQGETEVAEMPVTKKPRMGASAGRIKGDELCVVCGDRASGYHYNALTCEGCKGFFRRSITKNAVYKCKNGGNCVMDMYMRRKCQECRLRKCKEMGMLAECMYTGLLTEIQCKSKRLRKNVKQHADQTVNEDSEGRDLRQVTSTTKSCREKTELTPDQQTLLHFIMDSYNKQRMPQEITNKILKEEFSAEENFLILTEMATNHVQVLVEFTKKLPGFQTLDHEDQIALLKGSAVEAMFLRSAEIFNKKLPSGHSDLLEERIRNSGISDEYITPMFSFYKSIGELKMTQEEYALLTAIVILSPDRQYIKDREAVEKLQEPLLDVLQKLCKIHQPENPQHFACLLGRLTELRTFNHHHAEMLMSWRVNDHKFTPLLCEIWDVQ
# Chain of Hepatocyte nuclear factor 3-beta (Homo sapiens) (Q9Y261 whole entry, looked up): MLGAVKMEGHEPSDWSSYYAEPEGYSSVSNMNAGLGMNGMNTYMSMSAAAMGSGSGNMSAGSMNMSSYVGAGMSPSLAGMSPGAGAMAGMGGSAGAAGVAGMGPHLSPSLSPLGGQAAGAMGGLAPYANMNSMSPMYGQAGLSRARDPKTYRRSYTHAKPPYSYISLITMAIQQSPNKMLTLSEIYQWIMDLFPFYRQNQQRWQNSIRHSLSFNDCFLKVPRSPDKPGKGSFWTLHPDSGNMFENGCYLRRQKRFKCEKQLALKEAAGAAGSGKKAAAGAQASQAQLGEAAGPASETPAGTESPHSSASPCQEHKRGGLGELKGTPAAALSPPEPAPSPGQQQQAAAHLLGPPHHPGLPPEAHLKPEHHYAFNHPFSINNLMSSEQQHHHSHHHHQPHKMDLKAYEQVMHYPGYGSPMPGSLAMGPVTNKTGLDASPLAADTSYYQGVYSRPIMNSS
smiles,measurement,setting,value
Cc1ccc(S(=O)(=O)O)cc1,outcome,[1],inactive
same,outcome,[2],inactive
same,outcome,[3],inactive
same,outcome,[4],inactive
same,outcome,[5],inactive
same,outcome,[6],inactive
same,outcome,[7],inactive
same,outcome,[8],inactive
CN(C)c1ccc(C(=C2C=CC(=[N+](C)C)C=C2)c2ccccc2)cc1,outcome,[1],inactive
same,AC50,[2],1.46 µM (active) and 1.85 µM (active)
same,outcome,[3],inactive
same,AC50,[4],10.1 µM (active)
same,outcome,[4],inactive
same,outcome,[6],inactive
same,outcome,[7],inactive
same,AC50,[8],1.42 µM (active) and 1.85 µM (active)
same,AC50,[9],1.28 µM (active)
same,outcome,[9],inactive
O=C1OC(=O)c2cc(-c3ccc4c(c3)C(=O)OC4=O)ccc21,outcome,[1],inactive
same,outcome,[2],inactive
same,outcome,[3],inactive
same,outcome,[10],inactive
same,outcome,[4],inactive
same,outcome,[6],inactive
same,outcome,[7],inactive
same,outcome,[8],inactive
same,outcome,[9],inactive
CCCCc1oc2ccccc2c1C(=O)c1cc(I)c(OCCN(CC)CC)c(I)c1,AC50,[1],89.1 µM (active)
same,AC50,[2],20.3 µM (active)
same,AC50,[3],97.7 µM (active)
same,outcome,[4],inactive
same,outcome,[5],inactive
same,outcome,[6],inactive
same,outcome,[7],inactive
same,outcome,[8],inactive
O=C(O)C(=O)O,outcome,[1],inactive
same,outcome,[2],inactive
same,outcome,[3],inactive
same,outcome,[4],inactive
same,outcome,[5],inactive
same,outcome,[6],inactive
same,outcome,[7],inactive
same,outcome,[8],inactive
CCCCCCCCCCCC,outcome,[1],inactive
same,outcome,[2],inactive
same,outcome,[3],inactive
same,outcome,[4],inactive
same,outcome,[5],inactive
same,outcome,[6],inactive
same,outcome,[7],inactive
same,outcome,[8],inactive
NS(=O)(=O)O,outcome,[1],inactive
same,outcome,[2],inactive
same,outcome,[3],inactive
same,outcome,[4],inactive
same,outcome,[5],inactive
same,outcome,[6],inactive
same,outcome,[7],inactive
same,outcome,[8],inactive
CC=O,outcome,[1],inactive
same,outcome,[2],inactive
same,outcome,[3],inactive
same,outcome,[4],inactive
same,outcome,[5],inactive
same,outcome,[6],inactive
same,outcome,[7],inactive
same,outcome,[8],inactive
same,outcome,[9],inactive
NCCN,outcome,[1],inactive
same,outcome,[2],inactive
same,outcome,[3],inactive
same,outcome,[4],inactive
same,outcome,[5],inactive
same,outcome,[6],inactive
same,outcome,[7],inactive
same,outcome,[8],inactive
CCC1CO1 (configuration not stated),outcome,[1],inactive
same,outcome,[2],inactive
same,outcome,[3],inactive
same,outcome,[4],inactive
same,outcome,[5],inactive
same,outcome,[6],inactive
same,outcome,[7],inactive
same,outcome,[8],inactive
same,outcome,[9],inactive
CCC(C)c1ccccc1O (configuration not stated),outcome,[1],inactive
same,outcome,[2],inactive
same,outcome,[3],inactive
same,outcome,[4],inactive
same,outcome,[5],inactive
same,outcome,[6],inactive
same,outcome,[7],inactive
same,outcome,[8],inactive
CCCCCCCCCCCC(=O)NCCCN(C)C,outcome,[1],inactive
same,AC50,[2],20.3 µM (active)
same,outcome,[3],inactive
same,outcome,[10],inactive
same,outcome,[4],inactive
same,AC50,[6],20.3 µM (active)
same,AC50,[7],17.2 µM (active)
same,outcome,[8],inactive
same,AC50,[9],16.4 µM (active)
Oc1cc2ccccc2cc1O,outcome,[1],inactive
same,outcome,[2],inactive
same,outcome,[3],inactive
same,outcome,[4],inactive
same,outcome,[5],inactive
same,outcome,[6],inactive
same,outcome,[7],inactive
same,outcome,[8],inactive
CC(C)c1c(C(=O)Nc2ccccc2)c(-c2ccccc2)c(-c2ccc(F)cc2)n1CC[C@@H](O)C[C@@H](O)CC(=O)O,outcome,[1],inactive
same,AC50,[2],94.5 µM (active) and 28.3 µM (active)
same,outcome,[3],inactive
same,outcome,[4],inactive
same,outcome,[5],inactive
same,outcome,[6],inactive
same,outcome,[7],inactive
same,outcome,[8],inactive
CCCC=O,outcome,[1],inactive
same,outcome,[2],inactive
same,outcome,[3],inactive
same,outcome,[4],inactive
same,outcome,[5],inactive
same,outcome,[6],inactive
same,outcome,[7],inactive
same,outcome,[8],inactive
CCCCCCCCCCCCCC[n+]1ccccc1,outcome,[1],inactive
same,AC50,[2],2.52 µM (active)
same,outcome,[3],inactive
same,outcome,[4],inactive
same,AC50,[5],18.2 µM (active)
same,outcome,[6],inactive
same,outcome,[7],inactive
same,outcome,[8],inactive
CCOC(=O)c1nc(C(Cl)(Cl)Cl)n(-c2ccc(Cl)cc2Cl)n1,outcome,[1],inactive
same,AC50,[2],100 µM (active)
same,outcome,[3],inactive
same,AC50,[4],100 µM (active)
same,outcome,[5],inactive
same,outcome,[6],inactive
same,outcome,[7],inactive
same,AC50,[8],164 µM (active)
same,AC50,[9],26.6 µM (active)
O=C(c1ccccc1)c1ccccc1,outcome,[1],inactive
same,outcome,[2],inactive
same,outcome,[3],inactive
same,outcome,[4],inactive
same,outcome,[5],inactive
same,outcome,[6],inactive
same,outcome,[7],inactive
same,outcome,[8],inactive
CCCCC=O,outcome,[1],inactive
same,outcome,[2],inactive
same,outcome,[3],inactive
same,outcome,[4],inactive
same,outcome,[5],inactive
same,outcome,[6],inactive
same,outcome,[7],inactive
same,outcome,[8],inactive
CC1CNCC(C)O1 (configuration not stated),outcome,[1],inactive
same,outcome,[2],inactive
same,outcome,[3],inactive
same,outcome,[4],inactive
same,outcome,[5],inactive
same,outcome,[6],inactive
same,outcome,[7],inactive
same,outcome,[8],inactive
O=C(CCCN1CCC(O)(c2ccc(Cl)cc2)CC1)c1ccc(F)cc1,outcome,[1],inactive
same,AC50,[2],33.4 µM (active)
same,outcome,[3],inactive
same,outcome,[4],inactive
same,outcome,[5],inactive
same,AC50,[6],52.7 µM (active)
same,AC50,[7],52.8 µM (active)
same,outcome,[8],inactive
CC(O)COc1ccccc1 (configuration not stated),outcome,[1],inactive
same,outcome,[2],inactive
same,outcome,[3],inactive
same,outcome,[4],inactive
same,outcome,[5],inactive
same,outcome,[6],inactive
same,outcome,[7],inactive
same,outcome,[8],inactive
same,outcome,[9],inactive
O=C(NO)c1ccccc1,outcome,[1],inactive
same,outcome,[2],inactive
same,outcome,[3],inactive
same,outcome,[4],inactive
same,outcome,[5],inactive
same,outcome,[6],inactive
same,outcome,[7],inactive
same,outcome,[8],inactive
COc1ccccc1NC(=O)c1cc2ccccc2cc1O,outcome,[1],inactive
same,AC50,[2],52.9 µM (active)
same,outcome,[3],inactive
same,AC50,[4],46.5 µM (active)
same,outcome,[5],inactive
same,AC50,[6],100 µM (active)
same,AC50,[7],41.1 µM (active)
same,AC50,[8],60.7 µM (active)
Brc1cc(Br)c(Oc2c(Br)cc(Br)c(Br)c2Br)cc1Br,outcome,[1],inactive
same,outcome,[2],inactive
same,outcome,[3],inactive
same,outcome,[4],inactive
same,outcome,[5],inactive
same,outcome,[6],inactive
same,outcome,[7],inactive
same,outcome,[8],inactive
Cc1ccc(C)c(S(=O)(=O)O)c1,outcome,[1],inactive
same,outcome,[2],inactive
same,outcome,[3],inactive
same,outcome,[4],inactive
same,outcome,[5],inactive
same,outcome,[6],inactive
same,outcome,[7],inactive
same,outcome,[8],inactive
CC(C)C=O,outcome,[1],inactive
same,outcome,[2],inactive
same,outcome,[3],inactive
same,outcome,[4],inactive
same,outcome,[5],inactive
same,outcome,[6],inactive
same,outcome,[7],inactive
same,outcome,[8],inactive
O=c1cc(-c2ccccc2)oc2ccc3ccccc3c12,outcome,[1],inactive
same,outcome,[2],inactive
same,outcome,[3],inactive
same,outcome,[4],inactive
same,outcome,[5],inactive
same,outcome,[6],inactive
same,outcome,[7],inactive
same,outcome,[8],inactive
c1cnc2c(c1)ccc1cccnc12,outcome,[1],inactive
same,outcome,[2],inactive
same,outcome,[3],inactive
same,outcome,[4],inactive
same,outcome,[5],inactive
same,outcome,[6],inactive
same,outcome,[7],inactive
same,outcome,[8],inactive
CS(=O)(=O)c1ccc([C@@H](CC2CCCC2)C(=O)Nc2cnccn2)cc1Cl,outcome,[1],inactive
same,AC50,[2],50.6 µM (active)
same,outcome,[3],inactive
same,outcome,[4],inactive
same,AC50,[6],152 µM (active)
same,outcome,[7],inactive
same,outcome,[8],inactive
O=C(Nc1ccc(Cl)c(Cl)c1)c1cc(Cl)cc(Cl)c1O,outcome,[1],inactive
same,AC50,[2],8.8 µM (active)
same,outcome,[3],inactive
same,outcome,[4],inactive
same,AC50,[5],0.502 µM (active)
same,outcome,[6],inactive
same,outcome,[7],inactive
same,AC50,[8],50.6 µM (active)
same,AC50,[9],52.4 µM (active)
CCCCCCCCCCCC[N+](C)(C)CCCCCCCCCCCC,outcome,[1],inactive
same,outcome,[2],inactive
same,outcome,[3],inactive
same,AC50,[4],36.3 µM (active)
same,outcome,[5],inactive
same,outcome,[6],inactive
same,outcome,[7],inactive
same,outcome,[8],inactive
same,outcome,[9],inactive
COCC1CCC(CO)CC1 (configuration not stated),outcome,[1],inactive
same,outcome,[2],inactive
same,outcome,[3],inactive
same,outcome,[4],inactive
same,outcome,[6],inactive
same,outcome,[7],inactive
same,outcome,[8],inactive
same,outcome,[9],inactive
C=CC(=O)OCCN(CC)CC,outcome,[1],inactive
same,AC50,[2],54.4 µM (active)
same,outcome,[3],inactive
same,outcome,[4],inactive
same,outcome,[5],inactive
same,outcome,[6],inactive
same,outcome,[7],inactive
same,outcome,[8],inactive
same,outcome,[9],inactive
